A short description of experiment [1]: ATG_CRE_CIS: Attagene CIS-FACTORIAL HepG2 Assay for human cAMP Responsive Element (CRE) binding protein 3 (AID 2282926). The settings on record: HepG2 CRE cis-reporter, Attagene multiplexed mRNA; actives raise or lower the signal. Put shortly:
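We dosed HepG2 cells bearing multiple cis-promoter reporter units for 24 h and measured reporter mRNA by RT-PCR with capillary electrophoresis detection. Bidirectional concentration-response fitting used DMSO as negative control.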

Experiment [2] addresses CCAAT/enhancer-binding protein beta (Homo sapiens) (UniProt P17676). Kind of experiment: ATG_C_EBP_CIS: Attagene CIS-FACTORIAL HepG2 Assay for human CCAAT/Enhancer Binding Protein (C/EBP) beta (AID 2282927). The settings on record: HepG2 Attagene cis-factorial transcription factor reporter; actives raise or lower the signal. Put shortly: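 Chemical-treated HepG2 cells (24 h) bearing cis-regulated reporter constructs were processed for total RNA, then reverse transcription, PCR amplification, fluorescent primer extension and fragment analysis; gain- and loss-of-signal were fitted against DMSO.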

The nature of experiment [3]: ATG_CMV_CIS: Attagene CIS-FACTORIAL HepG2 Assay for human CMV (Internal Marker) (AID 2282928).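 Also: endpoint acts as a background internal control marker rather than a target.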 The settings on record: HepG2 CMV promoter reporter, transcription factor profiling; actives raise or lower the signal. Put shortly:
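HepG2 cells transiently transfected with multiple cis-regulated reporter units; 24 h compound exposure. Reporter mRNA quantified by RT-PCR, 6-FAM primer-extension labeling, HpaI digestion and capillary electrophoresis; bidirectional fitting against DMSO baseline.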

A short description of experiment [4]: ATG_DR4_LXR_CIS: Attagene CIS-FACTORIAL HepG2 Assay for human Liver X Receptor (LXR), DR4 submotif (AID 2282929). To be noted: HepG2 Attagene DR4 cis-reporter, mRNA transcription; actives raise or lower the signal. In outline:
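Total RNA from 24 h-treated, MRTU-transfected HepG2 cells underwent reverse transcription, PCR, fluorescent primer extension and restriction digestion before capillary electrophoresis. Both increases and decreases in reporter signal were fitted against DMSO.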

Experiment [5] concerns the target Aryl hydrocarbon receptor (Homo sapiens) (UniProt P35869). Nature of the experiment: ATG_Ahr_CIS: Attagene CIS-FACTORIAL HepG2 Assay for human Aryl Hydrocarbon Receptor (Ahr) (AID 2282930). The settings on record: HepG2 AhR cis-factorial reporter transcription; actives raise or lower the signal. Put shortly:
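Following 24 h of chemical dosing, transfected HepG2 liver cells with cis-driven reporter units were lysed for RNA; reporter mRNA was quantified via RT-PCR and capillary electrophoresis, and responses fitted bidirectionally from DMSO.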

The nature of experiment [6]: ATG_AP_1_CIS: Attagene CIS-FACTORIAL HepG2 Assay for human Activator Protein 1 (AP-1) (AID 2282931). The settings on record: HepG2 Attagene cis-factorial AP-1 reporter mRNA; actives raise or lower the signal. In outline:
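HepG2, transient cis-reporter transfection; 24 h; readout RT-PCR/CE fluorescence; DMSO baseline, gain and loss fitted.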

Experiment [7] in a line: ATG_AP_2_CIS: Attagene CIS-FACTORIAL HepG2 Assay for human Activator Protein 2 (AP-2) (AID 2282932). To be noted: HepG2 AP-2 cis-reporter, Attagene transcription factor profiling; actives raise or lower the signal. Put shortly:
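Bidirectional curve fitting against DMSO was applied to reporter mRNA signals from HepG2 cells 24 h after dosing. Cis-promoter reporter units, transiently transfected, were read by RT-PCR plus capillary electrophoresis.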

Experiment [8] can be described thus: ATG_BRE_CIS: Attagene CIS-FACTORIAL HepG2 Assay for human Bone Morphogenetic Protein (BMP) Response Element (BRE) (AID 2282933). The settings on record: HepG2 BMP response element reporter, Attagene transcription factor profiling; actives raise or lower the signal. In outline: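 Multiplexed cis-reporter assay, HepG2, 24 h exposure. mRNA from reporter units quantified via RT-PCR/CE; DMSO baseline; bidirectional curve fit.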

Experiment [9] concerns the target Transcription factor E2F1 (Homo sapiens) (UniProt Q01094). Kind of experiment: ATG_E2F_CIS: Attagene CIS-FACTORIAL HepG2 Assay for human E2F Transcription Factor 1 (AID 2282935). To be noted: HepG2 Attagene cis-reporter, E2F reporter RNA transcripts; actives raise or lower the signal. Put shortly: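 Multiplexed cis-reporter assay: HepG2, transient transfection, 24 h dosing, mRNA quantitation by labeled RT-PCR and CE.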

Experiment [10] in a line: ATG_E_Box_CIS: Attagene CIS-FACTORIAL HepG2 Assay for human Enhancer Box (E-box) (AID 2282936). The settings on record: HepG2 E-box cis-reporter transcription, actives raise or lower the signal. In outline: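 Multiplexed CIS reporter system in transiently transfected HepG2 cells measures native transcription factor activity. Reporter RNA after 24 h exposure is profiled by RT-PCR-capillary electrophoresis.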

The nature of experiment [11]: ATG_M_61_CIS: Attagene CIS-FACTORIAL HepG2 Assay for M61 Transcription Factor (Internal Marker) (AID 2282937). The settings on record: HepG2 Attagene CIS-FACTORIAL M61 internal marker reporter; actives raise or lower the signal. In outline:
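Transfect HepG2 with MRTUs; dose 24 h; isolate RNA; reverse-transcribe with DNase I treatment; PCR-amplify, FAM-label and cut with HpaI for 2 h at 37 C; resolve by CE. Bidirectional fitting against DMSO.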

Experiment [12] can be described thus: ATG_EGR_CIS: Attagene CIS-FACTORIAL HepG2 Assay for human Early Growth Response 1 (EGR1) (AID 2282938). The settings on record: HepG2 Attagene CIS-FACTORIAL EGR reporter mRNA; actives raise or lower the signal. In outline:
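After a 24 h treatment of transiently transfected HepG2 cells, total RNA was reverse-transcribed and reporter sequences PCR-amplified, labelled and run on capillary electrophoresis. Reporters sit under cis-regulatory promoters sensing endogenous factors.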

Experiment [13] addresses Retinoic acid receptor alpha (Homo sapiens) (UniProt P10276). Nature of the experiment: ATG_DR5_RAR_CIS: Attagene CIS-FACTORIAL HepG2 Assay for human Retinoic Acid Receptor Alpha (RARE), DR5 submotif (AID 2282934). To be noted: HepG2 Attagene cis-factorial RARE DR5 reporter, mRNA; actives raise or lower the signal. Put shortly: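 Transfected HepG2 reporter cells are exposed to chemicals for 24 h. Then RNA is extracted and the DR5 element reporter transcript is measured by RT-PCR and capillary electrophoresis, with bidirectional curve fitting relative to DMSO.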

Activity calls are given as the source filed them. The calls were made as follows: active = hit-call score of the fitted dose curve at least 0.9, where 1 is the maximum; inactive = score below 0.9.

Chain of CCAAT/enhancer-binding protein beta (Homo sapiens) (P17676 whole entry, looked up, the tested form may be a part): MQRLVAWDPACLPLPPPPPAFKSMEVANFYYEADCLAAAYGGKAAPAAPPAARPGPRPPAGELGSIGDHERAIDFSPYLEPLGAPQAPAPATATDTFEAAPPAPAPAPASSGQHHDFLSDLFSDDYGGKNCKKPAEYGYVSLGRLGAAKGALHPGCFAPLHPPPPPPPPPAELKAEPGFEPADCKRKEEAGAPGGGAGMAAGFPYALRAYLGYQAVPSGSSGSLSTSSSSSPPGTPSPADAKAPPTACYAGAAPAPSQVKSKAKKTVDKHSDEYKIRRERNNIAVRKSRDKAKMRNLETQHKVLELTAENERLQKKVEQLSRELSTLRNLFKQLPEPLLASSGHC
Chain of Retinoic acid receptor alpha (Homo sapiens) (P10276 whole entry, looked up): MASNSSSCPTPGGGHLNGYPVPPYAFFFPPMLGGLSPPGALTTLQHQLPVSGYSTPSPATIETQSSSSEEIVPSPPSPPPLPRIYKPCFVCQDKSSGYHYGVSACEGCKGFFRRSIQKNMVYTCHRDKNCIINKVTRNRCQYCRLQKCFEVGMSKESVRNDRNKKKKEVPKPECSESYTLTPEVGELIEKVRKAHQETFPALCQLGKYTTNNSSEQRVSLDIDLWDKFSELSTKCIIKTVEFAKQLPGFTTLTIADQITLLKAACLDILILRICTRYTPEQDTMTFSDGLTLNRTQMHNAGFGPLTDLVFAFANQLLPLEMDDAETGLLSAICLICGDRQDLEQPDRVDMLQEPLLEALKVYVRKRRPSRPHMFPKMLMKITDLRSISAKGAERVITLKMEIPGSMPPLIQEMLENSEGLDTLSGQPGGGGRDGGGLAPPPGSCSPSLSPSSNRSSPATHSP
Chain of Transcription factor E2F1 (Homo sapiens) (Q01094 whole entry, looked up): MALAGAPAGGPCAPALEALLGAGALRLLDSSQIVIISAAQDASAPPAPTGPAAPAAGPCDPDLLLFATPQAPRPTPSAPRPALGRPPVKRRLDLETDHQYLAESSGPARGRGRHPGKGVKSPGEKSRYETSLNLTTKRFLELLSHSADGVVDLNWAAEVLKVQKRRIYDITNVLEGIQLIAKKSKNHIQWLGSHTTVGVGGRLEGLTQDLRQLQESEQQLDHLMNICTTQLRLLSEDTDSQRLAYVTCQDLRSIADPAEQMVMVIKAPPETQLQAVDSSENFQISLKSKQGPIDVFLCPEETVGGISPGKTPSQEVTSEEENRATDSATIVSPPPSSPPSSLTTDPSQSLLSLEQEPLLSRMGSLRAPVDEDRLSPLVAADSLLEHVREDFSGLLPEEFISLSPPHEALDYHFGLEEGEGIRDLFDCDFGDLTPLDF
Chain of Aryl hydrocarbon receptor (Homo sapiens) (P35869 whole entry, looked up): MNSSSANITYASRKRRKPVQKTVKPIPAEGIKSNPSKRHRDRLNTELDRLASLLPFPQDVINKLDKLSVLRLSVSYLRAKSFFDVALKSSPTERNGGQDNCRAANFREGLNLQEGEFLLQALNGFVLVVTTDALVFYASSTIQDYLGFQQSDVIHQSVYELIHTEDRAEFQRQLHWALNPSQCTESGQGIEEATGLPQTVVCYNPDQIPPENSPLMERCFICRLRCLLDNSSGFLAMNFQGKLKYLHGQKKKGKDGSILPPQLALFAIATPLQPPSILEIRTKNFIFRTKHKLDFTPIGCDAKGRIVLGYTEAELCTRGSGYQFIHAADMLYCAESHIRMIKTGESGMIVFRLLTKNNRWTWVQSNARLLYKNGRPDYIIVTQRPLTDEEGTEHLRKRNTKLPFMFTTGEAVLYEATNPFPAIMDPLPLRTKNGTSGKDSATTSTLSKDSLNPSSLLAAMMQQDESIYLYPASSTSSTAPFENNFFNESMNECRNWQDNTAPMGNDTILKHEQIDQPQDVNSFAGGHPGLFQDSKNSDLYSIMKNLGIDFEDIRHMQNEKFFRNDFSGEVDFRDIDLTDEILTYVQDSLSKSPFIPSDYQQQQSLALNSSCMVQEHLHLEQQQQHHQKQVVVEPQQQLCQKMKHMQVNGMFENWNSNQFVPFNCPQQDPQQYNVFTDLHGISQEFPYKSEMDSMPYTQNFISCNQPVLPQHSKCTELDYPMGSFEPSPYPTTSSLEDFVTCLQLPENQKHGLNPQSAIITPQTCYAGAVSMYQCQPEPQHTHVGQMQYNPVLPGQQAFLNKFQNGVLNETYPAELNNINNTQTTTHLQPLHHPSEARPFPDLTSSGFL

On to `CCCCOC(=O)COC(=O)c1ccccc1C(=O)OCCCC`, for which the molecule was classed as inactive in experiment [1], in experiment [2], in [3], in experiment [4], in experiment [5] and in [6]. The call in experiment [7], in [8], in experiment [9], in experiment [10], in experiment [11] and in [12] was inactive.

By AC50 is commonly meant the concentration giving half of the maximal activity seen. Consider `CCOP(=S)(OCC)SCS(=O)(=O)C(C)(C)C`, for which the outcome in [1], in [2], in experiment [3], in experiment [5], in experiment [6] and in experiment [7] was inactive. The molecule was called inactive in experiment [8], in experiment [13], in experiment [11] and in experiment [12]. Moreover, the AC50 in experiment [4] was 29.2 µM (active).

In the case of `CNC(=O)O/N=C/C(C)(C)S(C)(=O)=O`, the molecule was called inactive in experiment [1], in experiment [2], in [3], in [4], in [5] and in [6]. The molecule was classed as inactive in experiment [7], in experiment [8], in [13], in [10], in [11] and in [12].

Take `O=C1c2ccccc2C(=O)C1C(=O)C(c1ccccc1)c1ccc(Cl)cc1` (centres undefined): the AC50 in experiment [1] was 27.5 µM (active); in experiment [3], 13.7 µM (active); in experiment [5] it was 8.72 µM (active); in experiment [6], 5.27 µM (active); in [8] it was 5.02 µM (active); in experiment [11] it was 88.4 µM (active). Moreover, the concentration at half-maximal activity (AC50) in experiment [12] was 13.1 µM (active). In addition, the outcome in [2], in [4], in experiment [7], in experiment [9] and in experiment [10] was inactive.

Take `CCCCN(CCCC)C(=S)S`: the call in [1], in experiment [2], in [5], in [7], in experiment [9] and in [11] was inactive. For the same molecule, the AC50 in experiment [3] is 162 µM (active); in [4], 100 µM (active); in experiment [6], 171 µM (active); in [8], 146 µM (active); in [10] it was 130 µM (active); in [12] it was 110 µM (active).

On to `Brc1ccc(Br)cc1`, for which the result in [1], in [2], in experiment [3], in [4], in experiment [5] and in [6] was inactive. The call in [7], in experiment [8], in experiment [9], in [10], in experiment [11] and in [12] was inactive.

In the case of `Cc1cc(Cl)ccc1OC(C)C(=O)O` (centres undefined), the outcome in experiment [1], in experiment [2], in [3], in experiment [4], in experiment [6] and in experiment [7] was inactive. In addition, the call in [8], in experiment [9], in experiment [10], in experiment [11] and in experiment [12] was inactive. In addition, in experiment [5], the AC50 is 28.5 µM (active).

For the molecule `Cc1cc(-c2cc(C)c(N)c(C)c2)cc(C)c1N`, the molecule was called inactive in experiment [1], in experiment [2], in experiment [4], in experiment [6], in experiment [7] and in experiment [8]. In addition, the call in [9], in experiment [10], in [11] and in experiment [12] was inactive. For the same molecule, the results for the concentration at half-maximal activity (AC50) in [3] and in [5] were 37.8 µM (active) and 0.776 µM (active), respectively.

Consider `CCOP(=S)(OCC)Oc1ccc(Cl)cc1Cl`, for which the outcome in experiment [1], in [2], in experiment [4], in experiment [5], in experiment [6] and in [7] was inactive. Besides, the molecule was classed as inactive in experiment [8], in experiment [13], in [10], in [11] and in experiment [12]. Besides, the AC50 in experiment [3] is 63 µM (active).

In the case of `CCCCCCCCCCCCCl`, the molecule was classed as inactive in experiment [1], in experiment [2], in experiment [3], in experiment [4], in experiment [5] and in experiment [6]. In addition, the molecule was called inactive in [7], in experiment [8], in experiment [9], in [10], in experiment [11] and in experiment [12].

The record behind these values is PubChem BioAssay (EPA / NIEHS).
